Activity calls are given as the source filed them. Rule for the calls: active = hit-call score of the fitted dose curve at least 0.9, where 1 is the maximum; inactive = score below 0.9.
Target: human EphA1 Receptor Tyrosine Kinase, EPHA1 (gene 2041) (UniProt P21709)
Assay: ERF_FR_ENZ_hEPHA1: Eurofins (ERF) Enzymatic Radiometric [Km ATP] KinaseProfiler LeadHunter Assay for human EphA1 Receptor Tyrosine Kinase
Method: ERF_FR_ENZ_hEPHA1 is a biochemical, single-readout assay that uses extracted gene-proteins in a cell-free assay. Measurements were taken 0.5 hour after chemical dosing in a 96-well plate. See EphA1 Human RTK Kinase Enzymatic HTRF Assay [Km ATP], Cerep.ERF_FR_ENZ_hEPHA1 is an assay component calculated from the ERF_FR_ENZ_hEPHA1 assay. It is designed to measure enzyme activity using a type of enzyme reporter as detected by fluorescence intensity with HTRF technology.Data from the assay component ERF_FR_ENZ_hEPHA1 was analyzed at the assay endpoint, ERF_FR_ENZ_hEPHA1, in the positive analysis fitting direction relative to DMSO as the negative control and baseline of activity. Using a type of enzyme reporter, loss-of-signal activity can be used to understand changes in enzymatic activity as they relate to gene EPHA1. To generalize the intended target to other relatable targets, this assay endpoint is annotated to the kinase intended target family, where the subfamily is receptor tyrosine kinase.
EphA1 (h) is incubated with 8 mM MOPS pH 7.0, 0.2 mM EDTA, 250 uM […], 10 mM MgAcetate and [gamma-33P]-ATP (specific activity and concentration as required). The reaction is initiated by the addition of the Mg/ATP mix. After incubation for 40 minutes at room temperature, the reaction is stopped by the addition of phosphoric acid to a concentration of 0.5%. […]

Chain of human EphA1 Receptor Tyrosine Kinase, EPHA1 (gene 2041) (P21709 whole entry, looked up): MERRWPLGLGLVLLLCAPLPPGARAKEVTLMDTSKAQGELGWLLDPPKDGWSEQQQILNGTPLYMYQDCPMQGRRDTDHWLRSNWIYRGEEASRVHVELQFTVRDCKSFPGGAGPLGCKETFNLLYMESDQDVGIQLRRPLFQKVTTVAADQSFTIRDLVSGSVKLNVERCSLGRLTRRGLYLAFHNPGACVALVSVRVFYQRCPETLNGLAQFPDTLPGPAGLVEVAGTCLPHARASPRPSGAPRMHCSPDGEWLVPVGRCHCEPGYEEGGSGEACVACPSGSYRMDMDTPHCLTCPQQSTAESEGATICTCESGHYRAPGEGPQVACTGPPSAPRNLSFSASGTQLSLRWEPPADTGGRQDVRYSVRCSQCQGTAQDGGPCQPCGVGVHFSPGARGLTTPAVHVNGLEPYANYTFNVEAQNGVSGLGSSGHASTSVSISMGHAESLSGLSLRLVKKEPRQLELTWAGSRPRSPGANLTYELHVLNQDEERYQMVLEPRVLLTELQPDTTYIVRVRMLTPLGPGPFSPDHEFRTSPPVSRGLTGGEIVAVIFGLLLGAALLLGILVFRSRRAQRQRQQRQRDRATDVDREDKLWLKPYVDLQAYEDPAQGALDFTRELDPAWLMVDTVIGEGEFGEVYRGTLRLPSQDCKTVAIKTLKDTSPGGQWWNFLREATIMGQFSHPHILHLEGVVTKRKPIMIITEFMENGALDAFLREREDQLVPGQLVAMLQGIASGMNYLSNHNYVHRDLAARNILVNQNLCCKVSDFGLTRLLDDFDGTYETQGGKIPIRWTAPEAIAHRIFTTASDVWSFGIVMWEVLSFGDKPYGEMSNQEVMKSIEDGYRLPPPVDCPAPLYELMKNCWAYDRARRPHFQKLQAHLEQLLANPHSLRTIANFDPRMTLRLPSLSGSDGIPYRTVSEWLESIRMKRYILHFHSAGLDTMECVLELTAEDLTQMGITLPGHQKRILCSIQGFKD

| Compound | outcome |
| --- | --- |
| O=C(/C=C/c1ccc(O)cc1)CC(=O)/C=C/c1ccc(O)cc1 | inactive |
